40 compounds from PubChem BioAssay (NCI) can be followed below.

The panel holds about 83,000 compounds, 20% with a hit somewhere; the sample as a whole holds those more often.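 How to read the values: 0–100, growth inhibition (40 = 60% inhibited); 0, no net growth; -100 to 0, cell death (-40 = 40% of starting cells died; -100 = all dead).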 A number with no mark means an inactive call. Calls of active or inactive are those of the source. How the source made its calls: active means growth percent below 10; inactive means the rest.

For this experiment, the system named is MDA-MB-468 breast. Nature of the experiment: NCI-60 one-dose screen, 48 h (100 = growth as untreated, 0 = no growth, -100 = all killed). To be noted: 10 µM unless noted.
In the case of `CCN(CC)CCCNc1cc(OC)cc2cccnc12`, the growth is 59%.
Next, `CN(C)c1ccc2c(c1)OC(N)=C(C#N)C2c1ccc2c(c1)CCCN2C` (stereo not given): 20.6%.
As to `CC(=Nc1ccccc1)C1=C(O)C(Cc2ccccc2)NC1=O` (stereo not given), the growth was 15.4%.
As to `COc1cc2ncnc(Nc3ccc(F)c(Cl)c3)c2cc1OCC(=O)N1CCN(c2ccc(F)cc2)CC1`, the growth is -7.58% (active).
For `O=C1c2cc(I)ccc2Oc2cc([N+](=O)[O-])ccc2N1c1ccc(Cl)cc1F`, the growth is 96.2%.
In the case of `O=C(O)COCC(=O)O`, the growth is 93.6%.
The value for `Cc1cc(C)nc(NC(N)=NCCc2ccccc2)n1` was -3.56% (active).
Turning to `COc1ccc(-c2c(-c3cc(OC)c(OC)c(OC)c3)noc2N)cc1`, the growth was -5.06% (active).
`CCCCCC(=O)Oc1ccc(/C(=C(\C)c2ccc(OC)cc2)c2ccc(OCCN3CCCCC3)cc2)cc1`: the growth was 85.3%.
Regarding `Cc1occc1-c1nc2s/c(=C/c3ccc(-c4cc(C(F)(F)F)ccc4Cl)o3)c(=O)n2n1`, the growth was 108%.
On to `COc1ccc(/C(C#N)=C/c2nc3c(N4CCOCC4)nc(Cl)nc3n2C)cc1OC`, for which the growth is -20.9% (active).
The value for `NC(=O)c1ccc(Br)o1` was 103%; that for `O=C1SCN(Cc2ccccc2)CN1Cc1ccccc1` was 24.8%.
Turning to `Cc1ccc(S(=O)(=O)NCC[C@@H]2C[C@H]2c2cc3ccccc3s2)cc1`, the growth is 83.7%.
The value for `CC/C=C\C[C@H](O)C/C=C1/C(=O)C(Cl)=C[C@@H]1C/C=C\CCCC(=O)O` was 41.1%; that for `CC1(C)CC[C@]2(CO)CC[C@]3(C)C(=CC[C@@H]4[C@@]5(C)CC[C@H](NCO)C(C)(C)[C@@H]5CC[C@]43C)[C@@H]2C1` was -70.1% (active).
The value for `O=C1c2ccc3c4c(ccc(c24)C(=O)N1CCCCO)C(=O)N(CCCCO)C3=O` was -29.2% (active); that for `COCCOCCOCc1n(Cc2ccc3ccccc3n2)c2ccccc2[n+]1Cc1ccc2ccccc2c1` was -50.1% (active); that for `C=CCn1cc(-c2nc3ccccc3s2)c2cc(-c3ccc4c5c(cccc35)C(=O)N(CCN3CCNCC3)C4=O)ccc21` was 88.4%.
Consider `CCOC(=O)c1c(C)oc2ncnc(Nc3ccc(NC(=O)Nc4ccc(CC)cc4)cc3)c12`, for which the growth is 128%.
For the compound `CCCCCCCCCCCC1=NCCCN1CCCC`, the growth was 101%.
As to `COc1cc(/C=C\c2cc(/C=C\c3ccc(O)c(OC)c3)n(C(=O)COc3ccccc3)n2)ccc1O`, the growth was -1.76% (active).
With `CCOC(=O)n1cc(-c2nonc2-c2cn(C)c3ncccc23)c2ccccc21`, the growth is -8.56% (active).
The value for `c1ccc(-c2n(Cc3ccc4ccccc4c3)c3c4ccccc4c4ccccc4c3[n+]2Cc2ccc3ccccc3c2)cc1` was -75.5% (active); that for `N#Cc1c(-c2ccccc2)cc(-c2ccccc2)n(CCCC(=O)NO)c1=O` was 33.3%; that for `[2H]C([2H])([2H])Oc1ccc(F)cc1/C=C/C(=O)/C=C(/C=C/c1cc(F)ccc1OC([2H])([2H])[2H])OB(F)F` was 69.5%.
For `CCCCCCCCCCCC1=NC(C)(C)CN1C(C)(C)CO`, the growth is -16% (active).
On to `CC(C)(C)c1ccc(CC(=O)Nc2sc3c(c2C(N)=O)CCC(=O)C3)cc1`, for which the growth is -13.9% (active).
Consider `Cc1ccc2oc(=O)cc(-c3nc4ccc([N+](=O)[O-])cc4[nH]3)c2c1`, for which the growth was 29%.
On to `Fc1ccccc1Nc1n[nH]c(=S)s1`, for which the growth is 106%.
As to `CS(=O)(=O)c1ccc(C(=O)N/N=C/c2ccccc2O)cc1`, the growth was 64.7%.
Consider `Cc1cc(Cl)ccc1Nc1nc(C(F)(F)F)ccc1C(=O)NCC(=O)N/N=C/c1c(Cl)cccc1Cl`, for which the growth was 105%.
Turning to `C=CCn1c(SCC(=O)NCc2cc(C)c(O)c(C)c2)nc2ccc(Cl)cc2c1=O`, the growth is 91.1%.
The value for `Cc1cc(N)c2ccccc2[n+]1CCCCCCCCCC[n+]1c(C)cc(N)c2ccccc21` was -55.7% (active).
Consider `CC(C)(C)CC1(C)NC(=O)NC1=O` (stereo not given), for which the growth was 96.1%.
Take `CN1[C@@H]2CC[C@H]1/C(=C\c1ccccc1)C1=C2[C@@H](c2ccccc2)C(C#N)=C(N)O1`: the growth was 50.3%.
As for `O=C1NC(=O)/C(=C\c2ccccc2)C2=C1CCCC2`, the growth is 95.3%.
On to `Fc1ccc(Nc2ncnc3ccc(-c4cn[nH]c4)cc23)cc1Cl`, for which the growth was -21.9% (active).
Consider `COc1ccc2[nH]cc(/C=C3/C(=O)Nc4ccc(F)cc43)c2c1`, for which the growth was 79.1%.
As to `O=C(N/N=C/c1ccc([N+](=O)[O-])o1)c1ccc(O)cc1`, the growth is 12.8%.
